Measurements published in PubChem BioAssay (NCATS).
Records with an inconclusive call do not appear. For some assays here: Potency and affinity values are given separately. Active and inactive are the calls of the source. Unless noted, the rule behind the calls is not given here.

Legend:
[1] = Ebola virus entry assay, green fluorescence channel
[2] = Ebola virus entry assay, blue channel fluorescence
[3] = Ebola virus entry assay, ratio channel
[4] = Ebola virus entry assay, reporter ratio channel; Channel type: primary
[5] = qHTS assay for measurement of the activity of small molecule inhibitors on Zika virus induced Caspase-3 activity in human iPSC derived neural progenitor cells (hNPCs) (AID 1224857; active = well fitted inhibition curve with a large enough effect; note: % of control where 0% means no effect; nearly all actives have a fitted effect of over 65% in size); conditions: hNPCs ZIKV-induced caspase-3/7, Caspase-Glo luminescence, 6 h; series mostly up to 45.7 µM
Method in brief: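 Zika virus (2 FFU/cell) infection of human iPSC-derived NPCs, 6 h, following 1 h compound preincubation. Read-out: Caspase-Glo 3/7 luminescence.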

[6] = qHTS assay for measurement of the activity of small molecule inhibitors on Zika virus induced Caspase-3 activity in human astrocytoma cells (AID 1224859; active = well fitted inhibition curve with a large enough effect;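 note: plate controls were ZIKV-infected untreated cells for no effect and uninfected cells for full effect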); conditions: SNB-19 ZIKV-induced caspase-3/7, luminescence, 6 h; series mostly up to 45.7 µM
Method in brief: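 Caspase activation in ZIKV-infected SNB-19 cells (2 FFU/cell, 6 h) measured by Caspase-Glo 3/7 luminescence after 30 min RT; compound pre-incubated 1 h; normalised to uninfected and infected controls.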

[7] = Ebola virus entry assay, blue channel (ratio component)
[8] = Ebola virus entry assay, green channel fluorescence
[9] = Immunotoxin (HA22) sensitization/mitigation study. Vehicle arm (PBS) (AID 1159510); conditions: cancer cells viability with PBS vehicle (HA22 study); series mostly up to 46.1 µM
[10] = Immunotoxin (SS1P) sensitization/mitigation study. Vehicle arm (DMEM) (AID 1159513); conditions: cell viability with vehicle (DMEM); series mostly up to 46.1 µM
[11] = qHTS profiling of the MIPE4 collection as inhibitors of Plasmodium falciparum (3D7) proliferation (AID 743344);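 note: scaled between DMSO vehicle wells and 0.29 µM artemisinin as full inhibition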; conditions: P. falciparum 3D7 in erythrocytes, SYBR Green DNA fluorescence, 72 h; at 28.5 µM (top of the series)
Method in brief: (§1)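 Parasite DNA was quantified by SYBR Green I fluorescence (ex 485, em 535 nm) after overnight lysis in saponin/Triton buffer at room temperature. Cultures at 0.3% parasitemia and 2.5% hematocrit were first exposed to compound for 72 h at 37 C; signals were normalised to artemisinin (0.29 uM) and vehicle wells.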

[12] = qHTS profiling of the MIPE4 collection as inhibitors of Plasmodium falciparum (DD2) proliferation (AID 743345); conditions: P. falciparum Dd2 in erythrocytes, SYBR Green DNA, 72 h; at 28.5 µM (top of the series)
Method in brief: as §1

[13] = qHTS profiling of the MIPE4 collection as inhibitors of Plasmodium falciparum (DD2) proliferation (Rep 2) (AID 743346); conditions: P. falciparum Dd2 in erythrocytes, SYBR Green DNA, 72 h; at 28.5 µM (top of the series)
Method in brief: as §1

[14] = qHTS profiling of the MIPE4 collection as inhibitors of Plasmodium falciparum (HB3) proliferation (AID 743347);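 note: plate controls were DMSO vehicle wells for no effect and artemisinin wells for full effect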; conditions: P. falciparum HB3 in erythrocytes, SYBR Green DNA, 72 h; at 28.5 µM (top of the series)
Method in brief: as §1

[15] = High-throughput drug toxicity screening in the BPDCN cell line Gen2.2 (AID 1224824); conditions: Gen2.2 BPDCN cells; at 45.8 µM (top of the series);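 note: cells exposed to compounds for 48 h before reading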
Method in brief: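 CellTiter-Glo luminescence after 48 h compound exposure of Gen2.2 cells; percent activity set with DMSO as 100% and bortezomib (9.2 uM final) as 0%. Cells seeded at 500 per well, RPMI + 10% FBS, 37 °C.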

[16] = High-throughput drug toxicity screening in the BPDCN cell line Cal-1 (AID 1224825); conditions: Cal-1 BPDCN cell viability, qHTS; at 45.8 µM (top of the series)
Method in brief: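 CellTiter-Glo luminescence after 48 h compound exposure; percent activity scaled with DMSO as 100% and bortezomib (9.2 uM final) as 0%. Cal-1 cells seeded at 500/well in RPMI, 10% FBS, no phenol red.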

[17] = qHTS Screen of the MIPE 4.0 Collection Against Ewings Sarcoma (RDES) (AID 1259252; active = well fitted inhibition curve with a large enough effect; note: potency is the fitted concentration of half-maximal effect; nearly all actives have a fitted effect of over 35% in size); conditions: RD-ES Ewing sarcoma viability, CellTiter-Glo, 48 h; series mostly up to 45.8 µM
Method in brief: (§2)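 Dose series incubated 48 h with cells in RPMI plus 5% FBS, glutamine and penicillin/streptomycin; cell viability then quantified via CellTiter-Glo.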

[18] = qHTS Screen of the MIPE 4.0 Collection Against Ewings Sarcoma (TC71) (AID 1259253; active = well fitted inhibition curve with a large enough effect; note: potency is the fitted concentration of half-maximal effect; nearly all actives have a fitted effect of over 40% in size); conditions: TC71 Ewing sarcoma viability, CellTiter-Glo, 48 h; series mostly up to 45.8 µM
Method in brief: as §2

[19] = qHTS Screen of the MIPE 4.0 Collection Against Ewings Sarcoma (EW8) (AID 1259255; active = well fitted inhibition curve with a large enough effect; note: potency is the fitted concentration of half-maximal effect; nearly all actives have a fitted effect of over 35% in size); conditions: EW8 Ewing sarcoma viability, CellTiter-Glo, 48 h; series mostly up to 45.8 µM
Method in brief: as §2

[20] = qHTS Screen of the MIPE 4.0 Collection Against Ewings Sarcoma (TC32) (AID 1259256; active = well fitted inhibition curve with a large enough effect; note: potency is the fitted concentration of half-maximal effect; nearly all actives have a fitted effect of over 45% in size); conditions: TC32 Ewing sarcoma viability, CellTiter-Glo, 48 h; series mostly up to 45.8 µM
Method in brief: as §2
Throughout, for efficacy: 0% is about no effect.

CN1C2CCC(C)(C)C1CC(OC(=O)C(O)(c1cccs1)c1cccs1)C2 (centres undefined)
inactive: efficacy [1] 75.5% | Potency [5] | outcome [6]
active: AC50 [2] 20 µM | AC50 [3] 15.8 µM | AC50 [4] 15.8 µM

C[C@H](CN1CCOCC1)C(C(=O)N1CCCC1)(c1ccccc1)c1ccccc1
inactive: efficacy [1] 92.9% | outcome [3] | Potency [5] | outcome [6]
active: AC50 [2] 35.5 µM | AC50 [4] 44.7 µM

CN1[C@@H]2CC[C@H]1CC(OC(=O)c1cc(Cl)cc(Cl)c1)C2 (some centres undefined)
active: AC50 [2] 25.1 µM | AC50 [3] 28.2 µM | AC50 [4] 28.2 µM
inactive: efficacy [1] 82.4% | outcome [6]

O=C1CN2CCOC2(c2ccccc2Cl)c2cc(Cl)ccc2N1 (centres undefined)
inactive: efficacy [1] 46.2% | outcome [2] | outcome [3] | outcome [4] | Potency [5] | outcome [6]

CCOC(C(=O)OCCN(C)C)(c1ccccc1)c1ccccc1
active: AC50 [2] 22.4 µM | AC50 [3] 25.1 µM | AC50 [4] 25.1 µM
inactive: efficacy [1] 59.7% | Potency [5] | outcome [6]

CC(Cc1ccccc1)NCc1ccccc1Cl (centres undefined)
inactive: efficacy [1] -110% | Potency [5] | outcome [6]
active: AC50 [2] 14.1 µM | AC50 [3] 14.1 µM | AC50 [4] 14.1 µM

CC(Cc1ccccc1)NCCCCl (centres undefined)
inactive: efficacy [1] 66.3% | Potency [5] | outcome [6]
active: AC50 [2] 22.4 µM | AC50 [3] 35.5 µM | AC50 [4] 35.5 µM

C=CC[C@]1(O)CC[C@H]2[C@@H]3CCC4=CC(=O)CCC4=C3C=C[C@@]21C
inactive: efficacy [1] 89.4% | outcome [3] | Potency [5] | outcome [6]
active: AC50 [2] 28.2 µM | AC50 [4] 35.5 µM

CCC(=O)C(CCN(C)C)(c1ccccc1)c1ccccc1
inactive: efficacy [1] 68.8% | outcome [6]
active: AC50 [2] 28.2 µM | AC50 [3] 31.6 µM | AC50 [4] 31.6 µM

CC[C@H](O)C(C[C@H](C)N(C)C)(c1ccccc1)c1ccccc1
active: AC50 [2] 11.2 µM | AC50 [3] 8.91 µM | AC50 [4] 8.91 µM
inactive: efficacy [1] 49.4% | Potency [5] | outcome [6]

CN1C(=O)[C@@H](NC(=O)c2cc3ccccc3[nH]2)N=C(c2ccccc2)c2ccccc21
inactive: efficacy [1] -160% | outcome [3] | outcome [4] | Potency [5] | outcome [6]
active: AC50 [2] 39.8 µM

CCC(=O)OC1(c2ccccc2)CCN(C)CC1
inactive: efficacy [1] 69.7% | outcome [3] | Potency [5] | outcome [6]
active: AC50 [2] 31.6 µM | AC50 [4] 31.6 µM

COc1cc(CC(C)N)c(OC)cc1Br (centres undefined)
inactive: efficacy [1] 80.6% | outcome [3] | Potency [5] | outcome [6]
active: AC50 [2] 31.6 µM | AC50 [4] 39.8 µM

Oc1ccc([C@H]2CNCc3c2ccc(O)c3O)cc1O
active: AC50 [2] 14.1 µM | AC50 [3] 14.1 µM | AC50 [4] 14.1 µM
inactive: efficacy [1] 69.3% | outcome [6]

COP(=O)(OC)C(O)C(Cl)(Cl)Cl (centres undefined)
inactive: efficacy [1] -51.3% | outcome [2] | outcome [4] | outcome [7] | outcome [6]

C[N+]1(C)[C@@H]2CC[C@H]1CC(OC(=O)C(CO)c1ccccc1)C2 (some centres undefined)
inactive: efficacy [1] 19.1% | outcome [2] | outcome [8] | outcome [4] | outcome [7] | outcome [6]

COP(=S)(OC)Oc1ccc(Sc2ccc(OP(=S)(OC)OC)cc2)cc1
inactive: efficacy [1] 20.5% | outcome [2] | outcome [8] | outcome [4] | outcome [7] | Potency [5] | outcome [6]

NC(=O)c1ncn([C@@H]2O[C@H](CO)[C@@H](O)[C@H]2O)c1N
inactive: efficacy [1] -19.4% | outcome [2] | outcome [8] | outcome [4] | outcome [7] | Potency [9] | outcome [10]

CN1C(=O)CN=C(c2ccccc2)c2cc([N+](=O)[O-])ccc21
inactive: efficacy [1] 23.9% | outcome [2] | outcome [8] | outcome [4] | outcome [7] | outcome [6]

NC(=O)CN1CCCC1=O
inactive: efficacy [1] 23.9% | outcome [2] | outcome [8] | outcome [4] | outcome [7] | Potency [5] | outcome [6]

COCC(=O)N(c1c(C)cccc1C)C(C)C(=O)OC (centres undefined)
inactive: efficacy [1] -46.6% | outcome [2] | outcome [8] | outcome [4] | outcome [7] | Potency [5] | outcome [6]

C[C@@H]1C[C@@H]([C@H](O)CC2CC(=O)NC(=O)C2)C(=O)[C@@H](C)C1
10.9%: viability (% of control) [16]
6.94%: parasite growth, % of control (lower = inhibition) [13]
6.36%: parasite growth remaining, % of DMSO control (lower = more inhibition) [12]
19.5%: cell viability, % of control (lower = more cytotoxic) [15]
inactive: efficacy [1] -17.6% | outcome [2] | outcome [4] | outcome [7] | Potency [5] | outcome [6]
active: Potency [17] 0.418 µM | Potency [18] 0.235 µM | Potency [19] 0.148 µM | Potency [20] 0.132 µM
5.16%: parasite growth, % of DMSO control [11]
5.04%: growth, % of control [14]

Cc1c(Cl)c(=O)oc2cc(OP(=O)(OCCCl)OCCCl)ccc12
inactive: efficacy [1] 115% | outcome [2] | outcome [3] | outcome [4] | outcome [6]

CC(C)(O)C(Cl)(Cl)Cl
inactive: efficacy [1] -12.3% | outcome [2] | outcome [8] | outcome [4] | outcome [7] | Potency [5] | outcome [6]

Cc1cc(C(C)(C)C)cc(C)c1CC1=NCCN1
84.3%: growth, % of control [14]
active: AC50 [2] 14.1 µM | AC50 [3] 12.6 µM | AC50 [4] 12.6 µM
38.8%: parasite growth remaining, % of DMSO control (lower = more inhibition) [12]
58.8%: parasite growth, % of DMSO control [11]
inactive: efficacy [1] 93.8%

NC(=O)OCCCc1ccccc1
inactive: efficacy [1] 24.7% | outcome [2] | outcome [8] | outcome [4] | outcome [7] | Potency [5] | outcome [6]

CCOC(=O)c1cncn1C(C)c1ccccc1 (centres undefined)
inactive: efficacy [1] 19.1% | outcome [2] | outcome [8] | outcome [4] | outcome [7] | outcome [6]

COc1cc(C[C@@H](C)N)c(OC)cc1Br
inactive: efficacy [1] 42.4% | outcome [6]
active: AC50 [2] 31.6 µM | AC50 [3] 31.6 µM | AC50 [4] 31.6 µM
